Assay results: PubChem BioAssay AID1159580 (chemical genetic matrix, 2015)
Among all 5,500 compounds or so, about 2,000 (36%) were called active. Another 18% or so got no clear call; they are omitted. No stated cut-off is given here; in the data, active means normalized growth mostly below about 0.91 (no sharp cut-off); inconclusive means no clear call, values can overlap the other calls; inactive means mostly above about 0.92. This is one part of the list.

Experiment: chemical genetic growth profiling, strain panel (AID 1159580);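 further: tested at 20 µM; growth read once vehicle control cultures reached saturation at 30 °C; 1 = growth at the plate median or of vehicle wells; lower values mean less growth of the strain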
Details: S. cerevisiae deletion strains, growth OD

Measured: normalized growth

O=C1CC(CSc2ccc(Cl)cc2)=NN1
active: locus YBR229C, strain ROT2, hits give low values 0.911 | locus YEL061C, strain CIN8, hits give low values 0.832 | locus YHR087W, strain rtc3, hits give low values 0.837 | locus YJL187C, strain SWE1, hits give low values 0.908 | locus YLR085C, strain ARP6, hits give low values 0.659 | locus YML094W, strain GIM5, hits give low values 0.857 | locus YMR219W, strain ESC1, hits give low values 0.918 | locus YNL298W, strain CLA4 (second series), hits give low values 0.789 | locus YNL322C, strain KRE1, hits give low values 0.938 | locus YNR030W, strain Alg12, hits give low values 0.844 | locus YPL241C, strain CIN2, hits give low values 0.83 | locus YPR135W, strain CTF4, hits give low values 0.639
inactive: locus YAL013W, strain DEP1, hits give low values 0.957 | locus YCL061C, strain MRC1, hits give low values 0.95 | locus YDL101C, strain DUN1, hits give low values 1.02 | locus YDR150W, strain NUM1, hits give low values 0.968 | locus YGR078C, strain PAC10, hits give low values 0.963 | locus YHR030C, strain SLT2, hits give low values 0.752 | locus YJR043C, strain POL32, hits give low values 0.982 | locus YJR075W, strain HOC1, hits give low values 0.936 | locus YLR039C, strain RIC1, hits give low values 1.02 | locus YLR058C, strain SHM2 (second series), hits give low values 0.949 | locus YLR262C, strain YPT6, hits give low values 0.987 | locus YMR263W, strain SAP30, hits give low values 0.978 | locus YNL153C, strain GIM3, hits give low values 0.965 | locus YPL055C, strain LGE1, hits give low values 0.89
